A selection: hits, their analogues and other compounds. The true share with any hit is near 3%.
12-LOX inh – inhibitors of human 12S-lipoxygenase ALOX12. purified 12hLO, xylenol orange hydroperoxide absorbance. P18054. 580,000 tested, 1.1% active. AID 1671190. Potency, µM (top dose mostly 108 µM), for inactives: top-dose activity change, negative = inhibition, hits mostly inhibitors; active means well fitted inhibition curve with a large enough effect; inconclusive means small, poorly fitted or top-dose-only effect, or another doubt; inactive means no such curve, though single readings can be large or run the other way; further: potency means the concentration at half of the fitted maximal effect; on the % scale 0 is the no-effect control and ±100 the full control effect
Target sequence (P18054 whole entry, looked up): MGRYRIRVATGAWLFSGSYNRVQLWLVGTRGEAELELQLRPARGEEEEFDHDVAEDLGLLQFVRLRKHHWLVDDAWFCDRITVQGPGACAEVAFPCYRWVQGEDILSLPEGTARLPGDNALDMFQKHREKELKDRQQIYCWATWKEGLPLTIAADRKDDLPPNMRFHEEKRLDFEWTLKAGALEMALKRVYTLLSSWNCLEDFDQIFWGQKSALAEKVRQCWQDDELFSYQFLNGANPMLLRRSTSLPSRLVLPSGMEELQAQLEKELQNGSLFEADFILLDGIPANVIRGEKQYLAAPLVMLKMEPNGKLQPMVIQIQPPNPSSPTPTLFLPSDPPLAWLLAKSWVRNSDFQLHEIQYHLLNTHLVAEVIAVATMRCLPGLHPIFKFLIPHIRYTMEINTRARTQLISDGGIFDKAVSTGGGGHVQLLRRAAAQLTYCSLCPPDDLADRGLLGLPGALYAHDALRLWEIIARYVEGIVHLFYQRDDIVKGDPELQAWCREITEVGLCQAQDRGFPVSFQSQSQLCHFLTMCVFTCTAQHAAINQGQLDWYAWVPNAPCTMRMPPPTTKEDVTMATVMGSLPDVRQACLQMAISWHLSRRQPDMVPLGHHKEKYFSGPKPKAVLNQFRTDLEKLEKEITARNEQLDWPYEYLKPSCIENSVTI
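Purified human 12hLO at 150 nM in 25 mM Hepes, 0.01% Triton X-100, pH 7.0, preincubated 15 min at room temperature with compound. Reaction started with 40 uM arachidonic acid, 30 min at room temperature. Hydroperoxide measured by Fe-xylenol orange, 573/405 nm absorbance ratio.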
KCNH2 WT inh – blocks the wildtype human KCNH2 potassium channel. Q12809. U2OS, BacMam KCNH2, thallium flux FluxOr; stronger effect = lower value. activity change, % at 1.84 µM. 340,000 tested, 0.37% active;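 active means maximum activity change below -70%; inconclusive means maximum activity change between -70% and -50%; inactive means maximum activity change above -50%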; further: on the % scale 0 is the no-effect control and ±100 the full control effect
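U2OS cells were transduced with wild-type KCNH2 virus (2.03 x 10^8 / mL) for 4 h at room temperature, then cultured overnight at 37 C. Thallium flux was read with FluxOr dye. Rate constants were normalized to DMSO controls.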
LDHA inh – inhibitors of human lactate dehydrogenase A. 480,000 tested, 0.15% active. purified LDHA, NADH/diaphorase-resazurin fluorescence; stronger effect = lower value. P00338. activity change, % (values are at about 110 or 230 µM); in the data active means activity change below about -30%; inconclusive means mostly about -25% to -30%;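 further: plate controls were DMSO wells for no effect and wells without enzyme for full effect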
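LDH5 2 nM; NADH 0.06 mM, pyruvate 0.2 mM; 200 mM Tris pH 7.4, EDTA, Tween-20; 5 min RT. Detection: diaphorase 0.133 mg/mL + resazurin 37 µM, fluorescence ex540/em590 at 0 and 20 min; normalized to enzyme-free and DMSO wells.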
KCNH2 3.1 block – KCNH2 3.1 (human) potassium channel inhibition; U2OS KCNH2 3.1, thallium flux FluxOr; stronger effect = lower value; activity change, % (tested at about 1.8 µM); 340,000 tested, 0.95% active;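 active means maximum activity change below -70%; inconclusive means maximum activity change from -70% to -50%; inactive means maximum activity change above -50%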;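 further: thallium influx rate constant from kinetic fluorescence after stimulation buffer; on the % scale 0 is the no-effect control and ±100 the full control effect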
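Thallium flux read-out: FluxOr dye with Red40 quencher in HBSS/HEPES, 45 min at RT. Rate constants from kinetic reads were normalized to positive and negative DMSO controls. Cells: U2OS virally expressing the 3.1 isoform.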
ClpP mod – qHTS Assay for Activators of ClpP. Potency, µM (series often up to 57.5 µM), for inactives: top-dose activity change, negative = active. purified B. subtilis ClpP, FRET peptide cleavage, 20 min. ATP-dependent Clp protease proteolytic subunit (Bacillus subtilis (strain 168)), P80244. 340,000 tested, 1.9% active. AID 651965, 2013; active means well fitted falling curve with a large enough effect; inconclusive means small, poorly fitted or top-dose-only effect; inactive means no such curve, though single readings can be large or run the other way; further: potency means the concentration at half of the fitted maximal effect; the source files actives as falling curves though it sought activators and does not explain the sign; nearly all actives have a fitted effect of over 65% in size
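Purified B. subtilis ClpP, 10 microg/mL final in Tris/HCl pH8 with KCl, BSA, glycerol and Tween-20, cleaved an Abz/nitrotyrosine-quenched decapeptide. Fluorescence (ex 320, em 430) was read at 0 and 20 min at room temperature. Delta was normalized to 5.8 microM ADEP and DMSO/no-enzyme controls.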
BCR signal inh – blocks chronic active B-cell receptor signaling | ABC-DLBCL IkBa-CBG/CBR reporter, luminescence ratio, 4 h | Potency, µM (titrated, usually from 46.1 µM), without a hit: at the top dose activity change, negative = inhibition, actives largely listed as inhibitors | 340,000 tested, 0.05% active; active means well fitted inhibition curve with a large enough effect in the signal ratio, with a control signal flat, not every such curve was filed as active; inconclusive means small, poorly fitted or top-dose-only effect, or effect the other way, or a change in a side signal; the % refers to the signal ratio;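 further: potency means the concentration at half of the fitted maximal effect; plate controls were basal doxycycline-induced cells for no effect and cells given 10 µM MG132 for full effect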
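Doxycycline induced both beetle luciferases in TMD8 lymphoma cells; IKK-driven degradation limits the IkappaBalpha-fused green signal, while red luminescence normalises for cell number and nonspecific effects. Compounds tested up to 46 uM, 4 hrs.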
An asterisk follows results filed as active; ? = inconclusive; nt = not tested or not shown; [ ] = dose if it differs, or a comment.

SMILES | 12-LOX inh | KCNH2 WT inh | LDHA inh | KCNH2 3.1 block | ClpP mod | BCR signal inh
N#C/C(=C\c1ccccc1Br)C(=O)NC1CC1 | -16% | 0 | 1 | -195* | 1% | 5%
CCCN(CCC(=O)Nc1ccccc1F)CC1CC1 | 0% | 8 | 0 | 6 | 1% | -7%
Cc1onc(-c2ccccc2)c1C(=O)NC(=S)NNC(=O)c1ccncc1 | -15% | -13 | -3 | -6 | 3% | ?
COc1ccc(CCNC(=O)C2=CC=CN3CCS(=O)(=O)N=C23)cc1 | 82% | -1 | 1 | -8 | -21% | 1%
N/C(Cc1ccc([N+](=O)[O-])cc1)=N\OC(=O)C(c1ccccc1)c1ccccc1 | 17% | 3 | 2 | -82* | 1% | -6%
COC(=O)C1=C(C)NC(C)=C(C(=O)OC)C1C(=O)OCCN1C(=O)c2ccccc2C1=O | ? | 4 | -5 | 10 | 7.1µM* | ?
Cc1ccc(-c2nnc(SCc3cccc(S(=O)(=O)N4CCOCC4)c3)n2N)cc1 | -24% | nt | 2 | nt | nt | nt
CCC1(C)CC(C(N)=S)CCO1 (stereo not given) | 8.9µM* | 2 | -2 | 15 | 1% | ?
CCC(C)Nc1ccc2c(cc1=O)[C@@H](NC(C)=O)CCc1cc(OC)c(OC)c(OC)c1-2 (stereo not given in full) | ? | nt | 17 | nt | nt | nt
CCOc1ccc(S(=O)(=O)N(C)CC(=O)N2CCCC2)cc1 | 2% | -9 | -2 | -100* | nt | 2%
CCOc1ccccc1NC(=O)c1ccccc1N(C)S(C)(=O)=O | 0% | -3 | -3 | -2 | -23% | -6%
COCCn1c(-c2ccc(Br)cc2)csc1=Nc1cccnc1 | 132% | -8 | -5 | -79* | nt | 9%
CCCOc1ccc(C(=O)NNC(=S)NC(C)=O)cc1 | -3% | -8 | -6 | -3 | -3% | -7%
COc1ccc(CN2CCC(CO)(CCOc3ccccc3)CC2)cc1C | -8% | -13 | -2 | -125* | 1% | 0%
Cc1ccccc1CNC(=O)c1cccc(NC(=O)N2CCSc3ncccc32)c1 | -26% | nt | -8 | nt | 32µM* | nt
Cc1ccc(CC(C#N)Sc2nnc(COc3ccccc3Cl)n2C)cc1 (stereo not given) | ? | nt | 7 | nt | nt | nt
COc1ccc2c(c1)CCCC(Br)C2=O (stereo not given) | 40µM* | 17 | 34 | nt | -1% | nt
CC(C)(C)NC(=S)NNC(=O)[C@H]1C[C@@H]1c1ccccc1 | 121% | 1 | -2 | -11 | nt | ?
CN(C(=O)CN1CCN(c2cc(-c3ccc(-c4ccccc4)cc3)ncn2)CC1)c1ccccc1 | 45µM* | nt | -5 | nt | -8% | nt
Cc1cccc(NC(=O)c2sc(NC(=O)c3ccco3)c(C#N)c2C)c1C | 3% | 7 | -3 | -83* | -7% | 4%
N#CC1(NC(=O)CSc2ccc3c(c2)OCCCO3)CCCC1 | -14% | nt | 10 | nt | nt | nt
Nc1c(C(=O)NCC2CCCO2)c2nc3ccccc3nc2n1-c1ccccc1 (stereo not given) | 96% | -8 | 1 | -21 | 16µM* | -1%
O=C(O)C(SC(C(=O)O)c1ccccc1)c1ccccc1 (stereo not given) | -15% | -14 | -10 | 3 | 28µM* | nt
COc1ccc(CSc2ccc(S(=O)(=O)N3CCOCC3)cn2)cc1F | -11% | nt | -1 | nt | nt | nt
CN(c1ccc(C(=O)Nc2cccnc2)cc1)S(C)(=O)=O | -8% | -5 | -2 | ? | 28µM* | 6%
COCCn1nnnc1C(c1ccc(OC)cc1OC)N1CCN(c2ccccc2F)CC1 (stereo not given) | 40µM* | 2 | -3 | 1 | 1% | 3%
NC(=O)C1CCN(C(=O)N2c3ccccc3Sc3ccccc32)CC1 | 0%[57.4 µM] | 11 | -6 | -2 | 1% | -17%
OCCC1CN(Cc2cccn2-c2nccs2)CCN1Cc1ccccc1 (stereo not given) | 17% | 14 | -4 | -41 | -1% | ?
CC(C)CNc1ncnc2c1ncn2[C@H]1CN(Cc2cccc3ccccc23)C[C@@H](CO)O1 | ? | nt | -3 | nt | -1% | nt

Assay outcomes as filed in PubChem BioAssay.
